# Source: PubChem
# Pf Dd2 growth: P. falciparum Dd2 growth inhibition | activity change, % at 10 µM | AID 1159554 | hit rate 2.3% among 94,000 | SYBR Green, 72 h; hits give low values; in the data active = activity change below about -80%; inconclusive = no clear call, values can overlap the other calls
# Tcruzi prolif: blocks T. cruzi growth in NIH3T3 culture; T. cruzi beta-gal in NIH3T3, GalScreen luminescence, 90 h; inhibition, % at 8.34 µM; hit rate 5.9% among 77,000; AID 624255;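 active = mean inhibition above about 93%, with at least 55% of replicates each passing it, limit read from the data, passing the limit was not always enough; inconclusive = only one of those two conditions holds; inactive = neither condition holds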
# C diff HTS: blocks growth of Clostridium difficile. Clostridium difficile clinical isolate growth, OD600, 24 h; hits give low values. growth activity, negative = inhibition, % at 16 µg/mL (by protocol). hit rate 0.25% among 86,000. AID 1259249;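 active = mean growth activity at or below -80% and every replicate also at or below -80%; inconclusive = mean at or below -80% but some replicate above -80%; inactive = mean growth activity above -80%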;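 also: 0% = DMSO wells and -100% = levofloxacin 16 µg/mL wells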
# * hit, by the source's call; ? = inconclusive; . = no result given; ! = not active in a repeat. An excerpt weighted towards active compounds, which were near 6.8% of everything screened.
SMILES,Pf Dd2 growth,Tcruzi prolif,C diff HTS
O=C(NCC[C@@H]1CC[C@@H](NC(=O)C2CCC2)[C@@H](CO)O1)c1cc(Cl)cc(Cl)c1,-32,.,7
O=C(Nc1ccc(F)cc1)N1C[C@@H]2N[C@H](C1)C2c1ccc(/C=C/c2ccccc2)cc1 (stereo not given in full),-36,.,-100*
O=C(CN1CCOCC1)N[C@@H]1CC[C@H](CCNS(=O)(=O)c2ccccc2F)O[C@@H]1CO,12,5,.
O=C(Nc1ccccc1)N1CCCCN2[C@H](CO)[C@@H](c3ccc(-c4ccccc4F)cc3)[C@@H]2C1,11,88,50
COc1cccc(CN2CC3(C2)CN(C(=O)C2CC2)[C@H](CO)c2c3c3ccc(OC)cc3n2C)c1,?,.,-13
CCCNC(=O)C[C@@H]1CC[C@@H]2[C@@H](COc3ccc(NC(=O)Cc4cccs4)cc3C(=O)N2C)O1,-68,-30,6
Cc1ccccc1-c1ccccc1[C@@H]1[C@@H](C#N)N(C(=O)c2ccccc2)[C@H]1CO,-9,.,-2
CCc1cnc(N2[C@H](C#N)[C@H](c3ccc(C#CCC4CCCC4)cc3)[C@H]2CO)s1,-29,95,-13
COc1ccc(S(=O)(=O)N(C)C[C@H]2OCCCC[C@H](C)Oc3ccc(NC(=O)Cc4ccccc4)cc3C(=O)N([C@@H](C)CO)C[C@H]2C)cc1,?,102,6
Cc1ccc(S(=O)(=O)Nc2ccc3c(c2)C(=O)N([C@H](C)CO)C[C@@H](C)[C@@H](CN(C)S(=O)(=O)c2cccs2)O3)cc1,14,23,-7
Cc1ccccc1-c1ccc([C@@H]2[C@H](CO)N3CCCCN(S(=O)(=O)Cc4ccccc4)C[C@@H]23)cc1,-72,33,-42
COc1ccc(CN2[C@@H]3CN(C(=O)c4ccccc4)c4ccccc4[C@@H]3[C@@H]2CO)cc1,-17,71,-1
CN(C)C(=O)c1ccc(-c2ccc([C@H]3[C@H]4CN(C(=O)C5CCC5)CCCCN4[C@H]3CO)cc2)cc1,3,33,-8
Cc1noc(C)c1NC(=O)N[C@@H]1C=C[C@H](CC(=O)N2CCCCC2)O[C@@H]1CO,20,3,1
CN(C)CC(=O)N1C[C@@H]2N[C@H](C1)C2c1ccc(/C=C/c2ccccc2)cc1 (stereo not given in full),-91*!,.,9
COc1ccccc1CN1C[C@@H]2N[C@H](C1)C2c1ccc(-c2cccc(C#N)c2)cc1 (stereo not given in full),-24,.,31
CC(C)CC#Cc1ccc2c(c1)O[C@@H](CN(C)S(=O)(=O)c1ccc(F)cc1)[C@@H](C)CN([C@@H](C)CO)S2(=O)=O,-53,.,6
C[C@@H]1CN([C@@H](C)CO)C(=O)c2cc(NC(=O)C3CCCCC3)ccc2O[C@@H](C)CCCCO[C@H]1CN(C)S(=O)(=O)c1ccc(Cl)cc1,-83*,87,-4
C[C@@H]1CN([C@@H](C)CO)C(=O)c2cc(NS(=O)(=O)c3ccccc3)ccc2O[C@H]1CN(C)Cc1ccc(C(=O)Nc2ccccc2N)cc1,-83*,.,-1
CN1CCN(C(=O)C[C@@H]2CC[C@@H]3[C@H](COC[C@@H](O)CN3CC3CC3)O2)CC1,10,-19,-2
O=C(C[C@@H]1CC[C@@H]2[C@H](COC[C@H](O)CN2C(=O)Nc2ccc(Cl)c(Cl)c2)O1)NCc1ccc(F)cc1,-1,59,-96*
CO[C@H]1CN(C)C(=O)c2cc(NC(=O)c3ccc(-c4ccccc4)cc3)ccc2OC[C@H](C)NC[C@H]1C,-92*,.,.
Cc1ccc(S(=O)(=O)N(C)C[C@@H]2Oc3ccc(NS(=O)(=O)c4ccc(Cl)cc4)cc3CC(=O)N([C@@H](C)CO)C[C@@H]2C)cc1,-81*,42,3
Cc1cccc(S(=O)(=O)N2CCCCN3[C@@H](CO)[C@H](c4ccc(C#C[C@@H](C)O)cc4)[C@@H]3C2)c1,-25,82,15
C[C@@H]1CN([C@@H](C)CO)S(=O)(=O)c2ccc(-c3ccccc3)cc2O[C@H]1CN(C)Cc1ccccc1,-66,84,12
SMILES,Pf Dd2 growth,Tcruzi prolif,C diff HTS
O=C(Cc1ccccc1)N1C[C@H]2[C@@H](c3ccccc31)[C@@H](CO)N2C(=O)c1ccc(F)cc1,4,42,0
O=C(c1ccc(F)cc1)N1CCCCN2[C@@H](CO)[C@@H](c3ccc(-c4ccccc4)cc3)[C@@H]2C1,-24,66,34
CCCN(C)C[C@H]1Oc2ncc(C#Cc3ccc(OC)cc3)cc2C(=O)N([C@H](C)CO)C[C@H]1C,-84*,.,-5
COc1ccc(NC(=O)Nc2ccc3c(c2)C(=O)N([C@@H](C)CO)C[C@@H](C)[C@@H](CN(C)Cc2ccc(C(F)(F)F)cc2)OCCCC[C@@H](C)O3)cc1,-83*,78,-1
Cc1ccc(S(=O)(=O)N(C)C[C@@H]2Oc3ccc(NC(=O)CCCCCC(=O)Nc4ccccc4N)cc3CC(=O)N([C@H](C)CO)C[C@@H]2C)cc1,-87*,49,-2
COc1ccc(C#Cc2ccc3c(c2)[C@H]2[C@H](CCN2Cc2ccncc2)[C@H](CO)N3)cc1,-94*,.,47
CCCC(=O)N1CCC2(CC1)CN(Cc1ccc(Cl)cc1)[C@H](CO)c1[nH]c3cc(OC)ccc3c12,-85*,.,16
O=C(Nc1cccc(F)c1)N1CC(=O)N2[C@H](CO)[C@@H](c3ccc(-c4ccccc4F)cc3)[C@@H]2C1,-24,.,-4
C[C@H](CO)N1C[C@H](C)[C@@H](CN(C)C)OCCCC[C@H](C)Oc2ccc(NC(=O)Nc3ccc(C(F)(F)F)cc3)cc2C1=O,37,36,6
O=C(Cc1ccccc1)N1CC2(C1)[C@@H](c1ccccc1)[C@@H](CO)N2C(=O)c1cccnc1,5,.,2
COc1ccc(CN2C[C@@H](C)[C@H](OC)CN(C)C(=O)c3cc(NC(=O)c4nc5ccccc5s4)ccc3OC[C@H]2C)cc1,-86*,.,.
O=C(c1ccncc1)N1CC2(C1)[C@H](c1ccccc1)[C@@H](CO)N2C(=O)c1ccncc1,26,.,-3
COc1cccc(NC(=O)N2[C@H](CO)[C@H](c3ccccc3)[C@H]2CNCC(C)C)c1,-82*,45,3
COc1ccc(-c2ccc([C@H]3[C@H]4CN(CC5CCOCC5)CCCCN4[C@H]3CO)cc2)cc1,-22,-2,-8
CN1[C@@H]2Cn3c(ccc(-c4ccccc4)c3=O)[C@H]1[C@@H](C(=O)NCCc1ccccc1)[C@@H]2CO,9,48,-3
CCN1[C@@H]2Cn3c(ccc(-c4ccccc4)c3=O)[C@H]1[C@@H](C(=O)NCc1ccccc1)[C@@H]2CO,8,53,-3
CC(C)NC(=O)Nc1cccc2c1O[C@H](CN(C)C(=O)Nc1ccc3c(c1)OCO3)[C@H](C)CN([C@@H](C)CO)C2=O,-83*,39,.
